High-throughput results (PubChem)
FUS yeast rescue: rescues growth of FUS-expressing yeast. Potency, µM (series often up to 76.6 µM), usual class: activators. 0.24% of 390,000 active. S. cerevisiae FUS-expressing, growth rescue, OD600, 24 h. AID 1347120; also: nearly all actives have a fitted effect of over 55% in size
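Toxicity suppression screen in FUS-yeast. Cells induced with 2% galactose, starting OD 0.005, treated 24hr at 30C with compounds at multiple final concentrations; growth by OD600.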
aSyn yeast inh: alpha-synuclein toxicity inhibition in yeast; Yeast expressing alpha-synuclein, growth rescue, BacTiter-Glo, 24 h; Potency, µM (top dose mostly 46.1 µM), actives largely listed as activators; 0.14% of 370,000 active; also: nearly all actives have a fitted effect of over 65% in size
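Readout is rescue of growth in alpha-synuclein-expressing yeast, so inhibitors of toxicity appear as activators. Growth after 24 hr at 30 deg C in galactose medium is quantified by luminescence.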
Abeta rescue: compounds reversing amyloid beta toxicity in yeast. yeast expressing A-beta42, growth rescue, OD600, 48 h; response scale: 0% DMSO, 100% iron-clioquinol control. Potency, µM (doses to about 46.1 µM), most hits filed as activators. 0.063% of 410,000 active. AID 1347071; also: nearly all actives have a fitted effect of over 55% in size
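Growth rescue measured by 600 nm absorbance after 48 h yeast culture at 30 C with compound. Values normalized between DMSO and an equimolar ferric chloride plus clioquinol control.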
TDP-43 yeast inh: rescues yeast growth from TDP-43 toxicity. 1.8% of 410,000 active. Potency, µM (top dose mostly 46.1 µM), most hits filed as activators. TDP-43 expressing yeast growth rescue, BacTiter-Glo, 24 h. AID 652104; also: nearly all actives have a fitted effect of over 50% in size
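Luminescence from BacTiter-Glo reports growth of TDP-43-expressing yeast after 24 hr at 30 deg C with compound. Cells were raffinose-pregrown to mid-log, then seeded in galactose medium at OD600=0.02.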
Hits are given with their value; [ ] = another dose, or the depositor's remark. Rows were chosen to be rich in hits. Some 2.1% of all compounds tested hit in one or more screens of this group. Calls follow the shape of the dose curve; as a rule, active = well fitted curve in the direction sought with a large enough effect; inconclusive = small, poorly fitted or top-dose-only effect, or another doubt; inactive = no such curve, though single readings can be large; an effect the other way counts as inactive or inconclusive.

Cc1ccccc1NC(=O)c1c(C)oc2ccc(O)c(CN3CCCC3)c12 was read as FUS yeast rescue inactive, Abeta rescue inactive and TDP-43 yeast inh inactive.
Screening N/C(=N\OC(=O)CCC1CCCCC1)c1cccnc1 returned FUS yeast rescue inactive, aSyn yeast inh inactive, Abeta rescue inactive and TDP-43 yeast inh 12.6µM.
Screening O=C(CSc1ccccc1)Nc1ccc(N2CCN(c3ccccc3)CC2)c(F)c1 returned FUS yeast rescue inactive, aSyn yeast inh inactive, Abeta rescue inactive and TDP-43 yeast inh inactive.
Screening COC(=O)C1=C(c2ccccc2)c2ccccc2S(=O)(=O)N1CC(=O)Nc1ccc(F)c(F)c1 returned FUS yeast rescue inactive, Abeta rescue inactive and TDP-43 yeast inh inactive.
COc1cccc([C@@H]2CC=C(C(=O)O)[C@H](c3ccc(Br)cc3)N2S(=O)(=O)c2ccc(C)cc2)c1 was read as FUS yeast rescue inactive, aSyn yeast inh inactive, Abeta rescue inactive and TDP-43 yeast inh 35µM.
`Cc1cccc(-n2c(SCC(=O)c3ccccc3)nnc2-c2ccc(Br)cc2)c1` gave FUS yeast rescue inactive, Abeta rescue inactive and TDP-43 yeast inh inactive.
`COc1ccc(OC)c(NC(=O)CN2C(=O)CC(C)Sc3ccccc32)c1` (stereo not drawn) gave FUS yeast rescue inactive, aSyn yeast inh inactive, Abeta rescue inactive and TDP-43 yeast inh inconclusive.
`CC(C)C(C(=O)Nc1ccccc1)N1C(=O)c2ccccc2C1=O` (stereo not drawn) gave FUS yeast rescue inactive, aSyn yeast inh inactive, Abeta rescue inactive and TDP-43 yeast inh 15.8µM.
For CC(C)(C)n1nc(-c2ccc(F)cc2)c2c(N)ncnc21 the results were FUS yeast rescue inactive, aSyn yeast inh inconclusive, Abeta rescue inactive and TDP-43 yeast inh inactive.
`O=C(Oc1ccc2ccc(O)cc2c1)C1CCCCC1` gave FUS yeast rescue inactive, aSyn yeast inh inactive, Abeta rescue inactive and TDP-43 yeast inh 22µM.
For CCNc1nc(NCC)n2c(SC(C(=O)Nc3cc(C)ccc3C)c3ccccc3)nnc2n1 (stereo not drawn) the results were FUS yeast rescue 31.6µM, aSyn yeast inh inactive, Abeta rescue inactive and TDP-43 yeast inh inactive.
For COc1ccc(C(C)(NC(C)=O)c2nc(/C=C/c3ccccc3)cs2)cc1 (stereo not drawn) the results were FUS yeast rescue inconclusive, aSyn yeast inh inactive, Abeta rescue inactive and TDP-43 yeast inh inactive.
COCCNC(=O)CN1C(=O)COc2ccc(S(=O)(=O)N3CCCC3)cc21 was read as FUS yeast rescue inactive, Abeta rescue inactive and TDP-43 yeast inh inactive.
Screening O=C(Nc1ccc(Cl)cc1)OCc1ccccn1 returned FUS yeast rescue inactive, aSyn yeast inh inactive, Abeta rescue inactive and TDP-43 yeast inh inactive.
`COc1ccccc1CNC(=O)c1ccc(N2CCCC2)c(NC(=O)NCc2ccccc2)c1` gave FUS yeast rescue inactive, Abeta rescue inactive and TDP-43 yeast inh inactive.
`C=CCN1C(=O)[C@H](CC(=O)NCCCOCCCC)[C@@]2(C(=O)OCC)CCCC=C12` gave FUS yeast rescue inactive.
For O=S(=O)(NCCOc1ccccc1Cl)c1ccc2oc3ccccc3c2c1 the results were FUS yeast rescue inactive, aSyn yeast inh inconclusive, Abeta rescue inactive and TDP-43 yeast inh inactive.
For CCCCC(=O)NC(=S)Nc1cc([N+](=O)[O-])ccc1OC the results were FUS yeast rescue inactive, aSyn yeast inh inactive, Abeta rescue inactive and TDP-43 yeast inh 7.08µM.
For COc1cc(C(=O)Nc2ccc3oc(-c4ccc(C)c(Br)c4)nc3c2)cc(OC)c1OC the results were FUS yeast rescue inactive, Abeta rescue inactive and TDP-43 yeast inh 10µM.
Screening CCc1ccccc1NC(=O)CSc1nc2c(c(=O)[nH]1)CN(Cc1ccccc1OC)CC2 returned FUS yeast rescue inactive, Abeta rescue inactive and TDP-43 yeast inh inactive.
For COc1ccc2[nH]c(-c3ccccc3)cc2c1 the results were FUS yeast rescue inactive, aSyn yeast inh inactive, Abeta rescue inactive and TDP-43 yeast inh 13µM.
`CN1C(c2ccccc2)=NO[C@]1(C)c1ccccc1` gave FUS yeast rescue inactive, aSyn yeast inh inactive, Abeta rescue inactive and TDP-43 yeast inh inactive.
`CCc1ccc(NC(=O)CCCc2nnc3n(CC(C)C)c(=O)c4sccc4n23)cc1` gave FUS yeast rescue inactive, Abeta rescue inactive and TDP-43 yeast inh inactive.
`CC(=O)Nc1ccc(Nc2cc(C)nc3c(-c4ccc(Cl)cc4)cnn23)cc1` gave aSyn yeast inh inactive, Abeta rescue inactive and TDP-43 yeast inh 3.16µM.
For Cc1ccccc1Nc1cc(C(=O)NCCc2ccc(Cl)cc2)c2ccccc2n1 the results were FUS yeast rescue inactive, Abeta rescue inactive and TDP-43 yeast inh 17.8µM.
For COCCN1C(=O)C(=O)/C(=C(/O)c2ccc(S(=O)(=O)N3CCOCC3)cc2)C1c1cccc(O)c1 (stereo not drawn) the results were FUS yeast rescue inactive, aSyn yeast inh inactive, Abeta rescue inactive and TDP-43 yeast inh inactive.
Cc1ccc(N(C)C(=O)c2ccc3c(Cl)c4c(nc3c2)CCC4)cc1C was read as FUS yeast rescue inconclusive, aSyn yeast inh inconclusive, Abeta rescue inactive and TDP-43 yeast inh 25µM.
Screening Cc1cc(C(=O)N2CCC(Cc3ccccc3)CC2)ccc1[N+](=O)[O-] returned FUS yeast rescue 11.2µM, aSyn yeast inh inactive, Abeta rescue inactive and TDP-43 yeast inh inconclusive.
`COc1ccc(C(=O)Nc2nnc(S(=O)(=O)N(C)c3ccc(Cl)cc3)s2)cc1OC` gave FUS yeast rescue inactive, Abeta rescue inactive and TDP-43 yeast inh inactive.
COc1ccc(NS(=O)(=O)c2cc(NC(=O)CCNC(C)=O)ccc2N2CCCCC2)cc1 was read as FUS yeast rescue 31.6µM, aSyn yeast inh inactive[1.84 µM], Abeta rescue inactive and TDP-43 yeast inh inactive.
Screening O=C(COc1ccc(Br)cc1Cl)c1ccc[nH]1 returned FUS yeast rescue inactive, aSyn yeast inh inactive, Abeta rescue inactive and TDP-43 yeast inh 20µM.
Screening O=C(COC(=O)/C=C/c1ccco1)NCc1ccc2c(c1)OCO2 returned FUS yeast rescue inactive, aSyn yeast inh inactive, Abeta rescue inactive and TDP-43 yeast inh 15.8µM.
CCc1n[nH]c(=S)n1N=C1CCC(C)CC1 (stereo not drawn) was read as FUS yeast rescue inactive, aSyn yeast inh inactive, Abeta rescue inactive and TDP-43 yeast inh 3.55µM.
For COC(=O)c1ccc(OCC2c3cc(OC)c(OC)cc3CCN2C(=O)c2ccccc2C)cc1 (stereo not drawn) the results were FUS yeast rescue inconclusive, aSyn yeast inh inactive, Abeta rescue inactive and TDP-43 yeast inh inconclusive.
`COc1cccc(/C=C/c2cnc3ccccc3n2)c1OC` gave aSyn yeast inh inactive.
For CCCc1cnc2c(c1SCC(=O)Nc1ccc(C)c(Cl)c1)c(=O)n(C)c(=O)n2C the results were FUS yeast rescue inactive, Abeta rescue inactive and TDP-43 yeast inh inactive.
For COc1ccc(-c2csc(NC(=O)Cc3ccccc3F)n2)c(OC)c1 the results were FUS yeast rescue inactive, aSyn yeast inh inactive, Abeta rescue inactive and TDP-43 yeast inh 12.6µM.
For O=C(Nc1nc(-c2cccs2)cs1)c1ccc(Cl)cc1 the results were FUS yeast rescue inactive, aSyn yeast inh inactive, Abeta rescue inactive and TDP-43 yeast inh 35.5µM.
